# Screening data: PubChem, National Center for Advancing Translational Sciences (NCATS)
# G9a block: inhibitors of human histone lysine methyltransferase G9a; AID 504332; G9a H3K9 monomethylation, AlphaScreen, 2 h; Potency, µM (doses to about 102 µM), for the others: top-dose activity, negative = inhibition, most hits filed as inhibitors; Q96KQ7; actives 8.8% (n = 350,000); further: potency means the concentration at half of the fitted maximal effect; on the % scale 0 is the no-effect control and ±100 the full control effect; nearly all actives have a fitted effect of over 75% in size
# Target sequence (Q96KQ7 913-1193 limits assumed): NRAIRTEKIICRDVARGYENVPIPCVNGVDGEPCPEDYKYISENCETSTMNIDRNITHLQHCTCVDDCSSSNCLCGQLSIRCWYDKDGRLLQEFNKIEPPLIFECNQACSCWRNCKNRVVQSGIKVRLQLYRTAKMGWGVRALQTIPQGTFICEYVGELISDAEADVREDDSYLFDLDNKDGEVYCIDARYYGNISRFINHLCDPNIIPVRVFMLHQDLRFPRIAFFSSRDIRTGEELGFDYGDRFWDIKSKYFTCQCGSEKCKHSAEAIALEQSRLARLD
#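 Enzyme 20 nM + cpd, 15 min RT; add b-H3K9 pep 500 nM / SAM 20 uM; 2 h RT; anti-H3K9me1 Ab 0.5 ug/mL + SA donor / anti-rabbit acceptor beads 20 ug/mL each, 10 min; AlphaScreen read.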
# BAZ2B inh: inhibitors of human BAZ2B bromodomain; Q9UIF8; AlphaScreen BAZ2B-H3K14Ac peptide displacement; Potency, µM (series often up to 114 µM), inactives show at the highest dose activity change, negative = inhibition, hits mostly inhibitors; actives 4.4% (n = 360,000); AID 504333; further: potency means the concentration at half of the fitted maximal effect; on the % scale 0 is the no-effect control and ±100 the full control effect; nearly all actives have a fitted effect of over 60% in size
#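 AlphaScreen displacement of biotin-H3(5-23)K14Ac peptide (50 nM final) from BAZ2B (50 nM final) in PBS pH 7.4, 0.01% Tween-20; complex preformed 30 min RT, then compounds (top 110 uM) 30 min RT, beads 20 min dark.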
# PI5P4Ka inh: PI5P4K alpha (human) kinase inhibition; P48426; AID 652105; max response, %; actives 1.2% (n = 330,000); PI5P4Kalpha enzyme, ADP-Glo luminescence, 60 min; active compounds read low; active means max response of -50% or lower; inconclusive means between -30% and -50%; inactive means -30% or higher; further: value at the top dose of about 77 µM; on the % scale 0 is the no-effect control and ±100 the full control effect
# Target sequence (P48426 whole entry, looked up): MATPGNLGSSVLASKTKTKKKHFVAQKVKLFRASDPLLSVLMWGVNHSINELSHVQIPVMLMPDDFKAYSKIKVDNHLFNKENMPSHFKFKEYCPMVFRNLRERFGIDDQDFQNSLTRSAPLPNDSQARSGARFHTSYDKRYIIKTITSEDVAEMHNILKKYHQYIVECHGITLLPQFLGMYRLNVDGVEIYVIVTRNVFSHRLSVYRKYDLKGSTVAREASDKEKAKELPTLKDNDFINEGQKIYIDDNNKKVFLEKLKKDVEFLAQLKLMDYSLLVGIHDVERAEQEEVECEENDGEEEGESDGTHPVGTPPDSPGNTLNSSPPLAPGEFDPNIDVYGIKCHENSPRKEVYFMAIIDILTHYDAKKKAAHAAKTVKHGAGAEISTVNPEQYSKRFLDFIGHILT
#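 Compounds were pin-transferred onto PI5P4Kalpha and substrate in HEPES pH 7.4 buffer with EGTA, CHAPS and 5% DMSO. ATP (5 microM final) started the reaction, which ran 60 minutes at room temperature before ADP-Glo detection.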
# JMJD2A Tudor inh: JMJD2A Tudor domain (human) inhibition. AlphaScreen JMJD2A-Tudor / H3K4me3 peptide binding. Potency, µM (titrated, usually from 114 µM), for the others: at the highest dose activity change, negative = inhibition, usual class: inhibitors. actives 4.4% (n = 390,000). AID 504339; further: potency means the concentration at half of the fitted maximal effect; on the % scale 0 is the no-effect control and ±100 the full control effect; nearly all actives have a fitted effect of over 50% in size
# HP1b chromo inh: blocks HP1-beta chromodomain binding to methylated histone tails | AlphaScreen HP1-beta / biotin-H3K9me3 peptide binding | Potency, µM (series often up to 114 µM), inactives show at the highest dose activity change, negative = inhibition, hits mostly inhibitors | actives 0.56% (n = 390,000); further: potency means the concentration at half of the fitted maximal effect; nearly all actives have a fitted effect of over 70% in size
#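 HP1-beta protein (50 nM final) preincubated 30 min at room temperature with biotinylated H3(1-18)K9me3 peptide (50 nM) in PBS pH 7.4, 0.01% Tween-20, then compound added for 30 min. AlphaScreen streptavidin donor/nickel chelate acceptor beads (10 ug/mL final), 30 min dark, luminescence read.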
# PLK1 PBD block: PLK1 (human) polo-box domain binding inhibition; actives 2.8% (n = 360,000); AID 720504; Plk1 PBD binding of FITC phosphopeptide, fluorescence polarization; Potency, µM, without a hit: max response, negative = inhibition, actives largely listed as inhibitors; P53350; further: potency means the concentration at half of the fitted maximal effect; series mostly up to about 57 µM; on the % scale 0 is the no-effect control and ±100 the full control effect; nearly all actives have a fitted effect of over 65% in size
# * = called active by the depositor; ? = inconclusive; nt = no result shown; [ ] = remark or other dose. Most compounds without a hit are left out; they make up all but 12% or so of the library. Unless noted, the call rests on the fitted dose curve; in most records, active means well fitted curve in the direction sought with a large enough effect; inconclusive means small, poorly fitted or top-dose-only effect, or another doubt; inactive means no such curve, though single readings can be large; an effect the other way counts as inactive or inconclusive.
SMILES,G9a block,BAZ2B inh,PI5P4Ka inh,JMJD2A Tudor inh,HP1b chromo inh,PLK1 PBD block
CCC(=O)NC(=S)NNC(=O)COc1ccc(Br)cc1,8.9µM*,-12%,-1,-11%,23%,-15%
O=C1NC2CCCCC2C(=O)N1OS(=O)(=O)c1ccccc1 (configuration not stated),nt,nt,-20,?,50µM*,0.75µM*
CCC(CO)Oc1cc(NCc2cc(C)cc(C)c2)c2ncn(C(C)C)c2c1 (configuration not stated),nt,nt,1,?,-14%,7%
CCN(C(=O)CSc1nc2ccccc2c(=O)n1-c1cccc(C)c1)C1CCS(=O)(=O)C1 (configuration not stated),-28%,11%,?,?,-7%,27µM*
COc1ccccc1NC(=S)NCC1CCCCC1,1%[59 µM],-28%,-12,?,-1%,6µM*
O=C(COc1ccc(Br)cc1)NNC(=S)NCc1ccccc1,?,-6%,-1,-33%,9%,-12%
CCOC(=O)c1ccc(NC(=O)CSc2nc3ncc(Br)c(C)c3[nH]2)cc1,-3%[59 µM],2%,nt,0%,12%,nt
Oc1ccc2sc(-c3ccccc3O)c(-c3ccc(OCCN4CCCCC4)cc3)c2c1,nt,nt,6,nt,nt,3%
COCCSc1ccccc1C(=O)Nc1ccc2c(c1)OCCO2,3.5µM*,2%,-2,2%,59%,-9%
COc1ccc(Nc2cc(C)nc3nc(C)nn23)cc1Cl,89µM*,15%,3,-4%,52%,-6%
O=C(Nc1cccc(Cl)c1)c1csc([C@H]2C[C@H](O)[C@@H](CO)O2)n1,nt,nt,-12,nt,nt,-5%
CCCCCCCCN1C(=O)[C@H](CC(=O)NCc2ccc(C)o2)C[C@@]2(C(=O)OCC)CCC=C12,nt,nt,-61*,nt,nt,-17%
CCOc1ccc(CNS(=O)(=O)c2cc3c(cc2C)NC(=O)CO3)cc1OC,4%[59 µM],6%,nt,-7%,10%[57 µM],nt
COC(=O)C(CC(C)C)NC(=O)C(N)Cc1ccccc1 (configuration not stated),45µM*,4%,-1,?,12%,-7%
CCC(c1nnnn1-c1ccc2c(c1)OCCO2)N1CCN(c2ccccc2OC)CC1 (configuration not stated),nt,nt,0,nt,nt,-7%
Fc1ccc(Cn2nnnc2C(c2ccc(Cl)cc2)N2CCSCC2)cc1 (configuration not stated),50µM*,-1%,-1,56µM*,4%,-6%
CN(C)c1nc(N)c2ncc(=S)[nH]c2n1,1.8µM*,-32%,?,3.2µM*,20%,4.7µM*
COCCNC(=O)CCn1c(=O)c2cc(OC)c(OC)cc2n(CC(=O)Nc2ccccc2OC)c1=O,0%[59 µM],8%,nt,0%,27%,nt
C[C@@H]1CN([C@@H](C)CO)C(=O)CCCn2nncc2CO[C@@H]1CN(C)S(=O)(=O)c1ccc(F)cc1,nt,nt,8,nt,nt,-3%
Cc1ccc(OCC(=O)Nc2ccc3c4c(cccc24)CC3)c(C)c1,11%[59 µM],3%,-4,-13%,-4%,-11%
Cc1ccc(Cl)cc1N(CC(=O)NC1CCCC1)C(=O)c1csnn1,-6%,3%,-1,-1%,47%,-8%
Cc1cc(C(=O)N2CCN(c3ccc([N+](=O)[O-])cc3)CC2)n[nH]1,-1%,-31%,2,-18%,37%,-6%
CCC1C(=O)N(c2nc(C)cc(C)n2)N=C1C (configuration not stated),20µM*,?,nt,11µM*,31%,-1%
O=c1[nH]c(=S)[nH]c2c1C(c1cc([N+](=O)[O-])c(N3CCOCC3)cc1N1CCOCC1)O2 (configuration not stated),45µM*,-16%,-1,-35%,12%,-9%
COc1ccc(-c2[nH]ncc2C(=O)NCc2ccccc2OC)cc1,14%[59 µM],7%,nt,8%,39%,nt
SMILES,G9a block,BAZ2B inh,PI5P4Ka inh,JMJD2A Tudor inh,HP1b chromo inh,PLK1 PBD block
O=C(CCCN1C(=O)/C(=C/c2ccccc2)SC1=S)N1CCOCC1,79µM*,40µM*,0,-36%,?,-19%
Cc1cc(CNC(=O)Cn2nc(C)c([N+](=O)[O-])c2C)c2ccccc2n1,35µM*,-19%,-5,-19%,35%,-12%
CCCOc1ccc(CCC(=O)N/N=C/c2ccncc2)cc1,-3%,-13%,-13,-20%[11.4 µM],-1%,24µM*
O=C1CC(c2ccco2)CC(O)=C1C=NCCO (configuration not stated),79µM*,12%,7,-4%,33%,-4%
Cc1ccccc1OCC(=O)Nc1ccc(NC(=O)c2ccco2)cc1,17%,-16%,-16,-20%,-12%,21µM*
S=C(NCc1ccccc1)NCc1ccco1,?,-30%,-28,-25%,5%,?
O=C(NNS(=O)(=O)c1ccccc1F)c1cccc(S(=O)(=O)N2CCOCC2)c1,?,-5%,-6,11µM*,3%,-18%
COc1ccccc1CN1CCC2(CC1)CCN(C(=O)c1c(C)noc1C)CC2,-7%[12.7 µM],nt,nt,nt,nt,nt
O=C(O)C(CCc1ccccc1)N1C(=O)c2ccccc2C1=O (configuration not stated),nt,nt,-6,-1%,30%,3%
O=C(C1=C(O)C(=O)N(CCN2CCOCC2)C1c1cccc(Br)c1)c1cc2ccccc2o1 (configuration not stated),0%[0.0925 µM],-26%,3,-28%,2%[57 µM],-17%
CCCOc1ccc(N2C(=O)CC(N3CCN(c4ccccc4OC)CC3)C2=O)cc1 (configuration not stated),45µM*,-22%,3,-13%,44%,-7%
COc1ccc(CC(=O)NCc2n[nH]c(=S)n2-c2ccc(F)cc2)cc1,-36%[12.7 µM],-18%,6,50µM*,31%,?
CCOc1ccc(N2C(=O)CC(N3CCN(c4ccccc4F)CC3)C2=O)cc1 (configuration not stated),17%[59 µM],8%,-7,-5%[11.4 µM],-24%,27µM*
O=C(CN1CCN(c2ccc(F)cc2)CC1)c1ccc2c(c1)OCO2,32µM*,-24%,-5,-28%,31%,-8%
O=C(CSc1ncccn1)N/N=C/c1cccc([N+](=O)[O-])c1,3%[59 µM],1%,-3,1%,27%,-2%
CC(C)C(N)c1csc(NC(=O)Nc2cccc(Cl)c2)n1 (configuration not stated),nt,nt,-8,nt,nt,-5%
COc1ccc(NC(=O)c2cn(C)c(=O)c3cc(OC)c(OC)cc23)c(OC)c1,3%,2%,5,-9%,17%,0%
O=C(CC(c1cccs1)N1Cc2ccccc2C1=O)Nc1cccc(F)c1 (configuration not stated),1%[59 µM],-14%,nt,-12%,12%,nt
CCOc1ccc(-c2cc(OC(=O)c3ccc(F)cc3)c3c(C)oc(C)c3c(=O)c2)cc1,?,?,nt,?,-9%,nt
COC(=O)CN1C(=O)C(C)(C)c2cc(S(=O)(=O)Nc3ccc(C(C)C)cc3)ccc21,-3%[59 µM],-6%,nt,-13%,21%[57 µM],nt
CCOc1ccccc1NC(=O)CSC1=NN2CCCC(=O)N=C2S1,40µM*,-37%,-8,1%,18%,-2%
Cc1ccc(C)c(Nc2ncnc(N)c2[N+](=O)[O-])c1,-27%[59 µM],3%,-4,-18%,11%,-1%
CCNC(=O)NC(=O)CSc1ccc2ccccc2c1,1%,0%,-6,?,?,27µM*
CCOC(=O)c1c(N)sc(C(O)(C(F)(F)F)C(F)(F)F)c1-c1ccc(OC)cc1OC,79µM*,?,nt,-23%,26%,-10%
